# Compounds without any hit were thinned out: in the full panel of roughly 79,000, 15% have a hit. Unmarked numbers belong to inactive results. Calls of active or inactive are those of the source. Cut-off read from the data, not from the text of the source: active = growth inhibition above about 70%; inactive = the rest.
# Assays:
# [1] = NCI Yeast Anticancer Drug Screen. Data for the rad50 strain (AID 155);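 note: 0% = growth of vehicle-only cultures of the same strain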; conditions: S. cerevisiae rad50 strain growth inhibition; at 50.0 µM; stronger effect = higher value
# Summary of the method: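 Cells are treated with compound, grown, and their growth is then scored against vehicle-only cultures of the same repair-deficient yeast strain.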
# [2] = NCI Yeast Anticancer Drug Screen. Data for the mec2-1 strain (AID 157); conditions: S. cerevisiae mec2-1 strain, at 50.0 µM, stronger effect = higher value
# Summary of the method: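 Mutant yeast (mec2-1) grown with compound; growth inhibition relative to vehicle control reported.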
# [3] = NCI Yeast Anticancer Drug Screen. Data for the sgs1 mgt1 strain (AID 161);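 note: 0% = growth of cultures given vehicle only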; conditions: S. cerevisiae sgs1 mgt1 strain, at 50.0 µM, stronger effect = higher value
# Summary of the method: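 Yeast cells carrying a defined DNA-repair defect were exposed to test compounds. Growth inhibition was measured relative to vehicle-treated controls.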
# [4] = NCI Yeast Anticancer Drug Screen. Data for the cln2 rad14 strain (AID 165);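 note: 0% = growth equal to vehicle treated cultures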; conditions: S. cerevisiae cln2 rad14 strain, at 50.0 µM, stronger effect = higher value
# Summary of the method: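 Readout is yeast growth inhibition versus vehicle-treated controls, using a strain with cln2 and rad14 alterations exposed to compound.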
# [5] = NCI Yeast Anticancer Drug Screen. Data for the bub3 strain (AID 167); conditions: S. cerevisiae bub3 mutant strain, at 50.0 µM, stronger effect = higher value
# Summary of the method: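 Part of a panel of yeast mutants defective in DNA damage repair or cell cycle regulation. Each strain is grown with compound, and inhibition is calculated relative to solvent-treated cultures.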
# [6] = NCI Yeast Anticancer Drug Screen. Data for the mlh1 rad18 strain (AID 175); conditions: S. cerevisiae mlh1 rad18 strain growth inhibition; at 50.0 µM; stronger effect = higher value
# Summary of the method: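 Genetically defined yeast (DNA repair-deficient) exposed to compounds; growth inhibition determined relative to vehicle.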
SMILES,growth inhibition [1],growth inhibition [2],growth inhibition [3],growth inhibition [4],growth inhibition [5],growth inhibition [6]
Cc1ccccc1CCCC(C(=O)O)C(=O)O,-18.8%,-7.75%,10.8%,-2.8%,-1.55%,1.75%
Cc1cc(-c2ccccc2)cc(C[n+]2ccccc2)[n+]1-c1ccccn1,12.8%,6.2%,9.2%,-3.8%,2.2%,18.9%
C=Cc1c(C)c(C)c(C=C)c(C)c1C,-3.85%,6.65%,-8.2%,4.75%,-10.2%,-17.3%
CC1(C)Oc2ccc3ccccc3c2C(c2ccc(O)cc2)=C1c1ccccc1,-51.5%,-11%,5.2%,7.75%,-3.1%,-20.6%
CCOC(=O)CNC(=O)C(CCSCc1ccccc1)NC(=O)OCc1ccccc1 (configuration not stated),-2.75%,6.55%,0.3%,28.6%,4.45%,15.2%
COCCCNC(=O)CC(=O)NCCCOC,13.4%,-2.3%,24.8%,6.55%,5%,29.4%
COc1ccc(C(=O)c2ccccc2)c(OC(=O)Nc2c(Cl)cccc2Cl)c1,-4.25%,-23.9%,10.2%,1.05%,-0.1%,22.6%
O=C(NO)Oc1cccc2ccccc12,9.7%,0.55%,0.25%,6.75%,-3.3%,5.85%
Nc1nc(Sc2ccc([N+](=O)[O-])c3nonc23)c2[nH]cnc2n1,17.1%,7.25%,-20.4%,17.2%,29.1%,34.6%
O=C1CCNC(=O)N1,33.7%,-7.35%,4.75%,21.1%,-10.2%,23.4%
Cc1c(F)cccc1NC(=O)OC(C)C,18.2%,-5.15%,-0.7%,-50.8%,12.8%,5.1%
CC1(C)NC(=O)N(CCCCCCN2C(=O)NC(C)(C)C2=O)C1=O,5.1%,-9.45%,5.85%,6.1%,-20.2%,8.6%
C/C(=N\NC(=O)c1ccncc1)c1cccc(Br)c1,12%,13.9%,5.35%,6.6%,5.35%,11.8%
COc1cc2c(cc1OC)C1C(=O)c3c(O)cc4c(c3OC1CO2)C=CC(C)(C)O4 (configuration not stated),49.8%,10.3%,14.3%,15.3%,33.9%,36.7%
CC(C)(C)OC(=O)[N+](=N)C(=O)C1CCC(=O)N1C(=O)OCc1ccccc1 (configuration not stated),-27.7%,-33.6%,-23.4%,-11.4%,-1.9%,-20%
CN(C)CCNC1c2ccccc2-c2ccccc21,-15.1%,-22.6%,3.35%,-0.9%,10.2%,-9%
Fc1cccc(C2SCc3nc4cc5ccccc5cc4n32)c1 (configuration not stated),-21.8%,-1.25%,8.8%,-0.45%,-19.7%,-9.65%
CCCCS/C=C\SCCCC,2.85%,7.55%,-8.5%,-26.4%,6.7%,-1.65%
O=C(O)C(Cc1ccccc1)N1C(=O)c2ccccc2C1=O (configuration not stated),1.7%,-17.5%,-35.6%,-19.6%,-36.5%,5.55%
CCOCC(=O)N[C@H]1CCc2cc(OC)c(OC)c(OC)c2-c2ccc(SC)c(=O)cc21,10.7%,26.9%,12.2%,-53.6%,-8.3%,47.1%
O=C(O)C(Cc1ccc(O)cc1)N=Cc1nc(-c2ccccc2)oc1O (configuration not stated),-3.5%,-3.5%,0.25%,3%,-6.5%,0.7%

SMILES,growth inhibition [1],growth inhibition [2],growth inhibition [3],growth inhibition [4],growth inhibition [5],growth inhibition [6]
COc1cccc(C=O)c1[O-].COc1cccc(C=O)c1[O-].[Zn+2],52.4%,17.9%,56.7%,32.2%,11.8%,66%
CCCCC1(CCBr)C(=O)NC(=Nc2ccccc2)NC1=O (configuration not stated),1.85%,-5.35%,10.3%,-41.8%,2.95%,-13.9%
Cc1csc2nc3[nH]ncc3c(=O)n12,-21.6%,-59%,-15.1%,-9.85%,-5.65%,-14.9%
O=C(O)c1c(Br)c(Br)c(Br)c(Br)c1C(=O)Nc1ccc(Br)cc1,2.25%,-1.3%,5.8%,-8.6%,2.75%,33.2%
O=[N+]([O-])c1ccc(/C=C2/c3ccccc3-c3nc4ccccc4cc32)cc1,21.9%,-2.55%,-2.9%,-2.6%,7.3%,20.8%
Cc1ccc(OC/C=N\N=C(N)N)cc1C,-7.9%,16.4%,41.3%,-6%,8.3%,17.1%
COC(=O)c1cc(C)c(C)c2c1NC(=O)CNC2=O,-4.1%,-4.2%,3.95%,19.8%,-3.7%,7.95%
CCCCCCCCCCCCCCCCNC(=O)C(C)O (configuration not stated),23.9%,3.2%,17.2%,-13.9%,7.7%,30.4%
COc1ccc(NC=O)c(C)c1,-10.5%,-38.8%,-5.35%,-10.3%,28.6%,-29%
CCOC(=O)C1C(c2ccc(Br)cc2)N(Cc2ccccc2)C(c2ccc(Br)cc2)C(C(=O)OC)S1(=O)=O (configuration not stated),-42.2%,-49.5%,-16.6%,-25.1%,-21.4%,-22.1%
CC(=O)OCC1OC(n2c(Br)nc3c2c(=O)n(C)c(=O)n3C)C(OC(C)=O)C1OC(C)=O (configuration not stated),-19.9%,-1.3%,-14.3%,-7.95%,-0.95%,0.25%
[O-][n+]1ccccc1/C=C/c1cccc[n+]1[O-],-30.1%,-31.1%,-7.55%,-22%,-0.85%,-18.4%
O=S(Nc1ccc(Br)cc1)c1ccccc1 (configuration not stated),-3.5%,-0.35%,5.65%,-8.2%,3.4%,1.55%
CCCCCCCCCCCCCCCCCC(=O)N/N=C/c1ccc(O)cc1,-22.3%,-12.4%,-16.2%,-61.2%,-6.2%,1.85%
Cc1cccc(C)c1OC(=O)/C=C/c1ccccc1,31.3%,-10.5%,33%,-11.2%,-11.8%,1.05%
COCCOCc1nc(C#N)c(N)o1,-6.6%,2.6%,-36%,13.8%,-24%,-66.2%
S=C1SCN(c2ccc(Br)cc2)CN1c1ccc2[nH]c(=S)sc2c1,10.6%,15.3%,26.1%,0.45%,12.1%,5.65%
O=C1c2ccccc2C(=O)N1CCSCCSCCN1C(=O)c2ccccc2C1=O,-3.1%,-13.7%,12.6%,14.6%,-7.15%,10.2%
O=C1CCCCCCCCCCC1Sc1ccccc1 (configuration not stated),-23.2%,-36.6%,-6.8%,3.1%,7.3%,-28.9%
O=C(Nc1cccc(Cl)c1)C(Br)C(Br)c1ccccc1 (configuration not stated),97.8% (active),99.2% (active),99.3% (active),99.2% (active),98.5% (active),98.7% (active)
COc1ccc(-c2cc(-c3ccccc3)c(C#N)c(=O)[nH]2)cc1,22.9%,5.85%,17.4%,17%,6.3%,21%
